EBI2 antag = EBI2 (human) antagonism. P32249. EBI2 beta-arrestin recruitment, luminescence, 7a,25-OHC stimulated. inhibition, % at 5 µM. hit rate 0.81% among 360,000. AID 651636; in the data active means inhibition above about 38%;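 further: enzyme fragment complementation signal reports receptor beta-arrestin coupling in cells; 0% = agonist plus DMSO wells and 100% = wells without agonist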
Target sequence (P32249 whole entry, looked up, the tested form may be a part): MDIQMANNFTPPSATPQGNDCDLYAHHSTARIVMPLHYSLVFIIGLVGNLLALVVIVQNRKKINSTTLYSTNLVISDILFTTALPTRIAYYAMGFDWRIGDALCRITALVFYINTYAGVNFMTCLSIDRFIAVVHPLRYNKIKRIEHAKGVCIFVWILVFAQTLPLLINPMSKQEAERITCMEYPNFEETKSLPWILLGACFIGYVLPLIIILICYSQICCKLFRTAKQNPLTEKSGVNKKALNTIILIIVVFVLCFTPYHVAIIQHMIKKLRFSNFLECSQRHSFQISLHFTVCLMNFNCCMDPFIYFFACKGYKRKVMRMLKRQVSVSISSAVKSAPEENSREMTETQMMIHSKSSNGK
tim10-1 inh = inhibits growth of tim10-1 mutant yeast | S. cerevisiae tim10-1 ts strain growth, BacTiter-Glo, 24 h | inhibition, % at 20 µM | hit rate 2.2% among 330,000 | AID 463190;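 active means inhibition of at least 40%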;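 further: mutant grown at 25 °C; 0% = DMSO wells with yeast and 100% = wells holding no yeast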
PfHsp90 yeast 2 = reduces growth (ATP signal) of yeast expressing P. falciparum Hsp90; hit rate 0.32% among 310,000; S. cerevisiae expressing PfHsp90, BacTiter-Glo ATP, 48 h; yeast lacking PDR1 and PDR3 efflux regulators; inhibition, % at 9.4 µM;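 active means every replicate shows inhibition above about 80%, whatever the replicate mean, limit read from the data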;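 further: 0% = DMSO neutral controls and 100% = 20 µM radicicol positive controls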
TIM10 inh = growth inhibitors of TIM10 yeast strain; S. cerevisiae TIM10 strain growth, BacTiter-Glo luminescence, 24 h; inhibition, % at 10 µM; hit rate 1.4% among 330,000;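 active means inhibition of 40% or more at the single tested concentration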;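 further: wild-type TIM10 isogenic control strain grown at permissive 25 °C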
tim23-1 inh = tim23-1 yeast growth inhibition; S. cerevisiae tim23-1 growth, BacTiter-Glo luminescence, 24 h; inhibition, % at 20 µM; hit rate 1.3% among 330,000; AID 463212;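 active means growth inhibition of the mutant yeast at or above 50%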;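 further: temperature-sensitive mutant grown at 25 °C; plate controls were DMSO-treated mutant yeast for no effect and medium wells lacking yeast for full effect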
SKKanGAS inh = blocks kanamycin growth of S. pyogenes SKKanGAS strain; hit rate 1.3% among 300,000; AID 1662; BacTiter-Glo, 6 h; inhibition, % at 7.5 µM;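 active means mean replicate score, as percent of positive control median, at least 50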;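 further: strain carries kanamycin resistance gene driven by streptokinase promoter and grows in 40 µg/ml kanamycin; loss of luminescence reflects streptokinase promoter inhibition or plain growth inhibition; 0% = median of DMSO wells and 100% = positive control at its reference dose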
tim10-1 confirm = tim10-1 yeast growth inhibition, confirmed. shares compounds with tim10-1 inh. S. cerevisiae tim10-1 ts strain growth, BacTiter-Glo, 24 h. inhibition, % at 20 µM. hit rate 56% among 7,400. AID 463213;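 active means inhibition of yeast growth at or above a set limit in either of two repeat tests at 20 µM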;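 further: tim10-1 mutant grown at permissive 25 °C to find synthetic lethal compounds; 0% = DMSO yeast wells and 100% = medium wells without yeast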
An asterisk follows results filed as active; · = no result shown. Hits are enriched below; roughly 4.7% of the tested compounds scored in any of these assays.

SMILES	EBI2 antag	tim10-1 inh	PfHsp90 yeast 2	TIM10 inh	tim23-1 inh	SKKanGAS inh	tim10-1 confirm
COC/C=C/C1=CC2=CC(=O)C(C)(OC(=O)c3cnc4ccccc4n3)C(=O)C2=CO1 (centres undefined)	·	0	·	3	1	0	·
O=C(NC(=S)Nc1ccccc1[N+](=O)[O-])c1cncc(Br)c1	-17	40	-32	17	45	8	14
CN1CCN(C(=S)NC(=O)/C=C/c2ccccc2)CC1	2	8	-20	2	-6	-4	·
CC(C)(C)c1ccc(-c2csc(NNC3=NCCCCC3)n2)cc1	24	45*	-7	23	37	-13	22
C#CCOCCOCCOCCNc1nc(N2CCN(C(=O)[C@H](CCC(=O)O)n3cc(C(N)CO)nn3)CC2)nc(N2CCN(C(=O)[C@H](CCC(=O)O)n3cc(C(N)CC(C)C)nn3)CC2)n1 (some centres undefined)	·	6	·	-3	2	0	·
Cc1cccc(OCC(=O)NCC(=O)N/N=C/c2c(C)[nH]c3ccccc23)c1	-1	6	-9	-3	-9	-3	·
COc1ccc(-n2cc(-c3ccccc3)c3c(N4CCOCC4)ncnc32)cc1	-12	25	1	9	19	11	·
CCN(CC)C(=S)NC(=O)c1ccc(OC)c(Br)c1	-7	44*	-9	18	27	3	19
CN(CC(=O)Nc1ccc(F)c(F)c1F)C(=O)CCCSc1nc2ccccc2[nH]1	-4	6	·	15	11	0	·
Nc1c(C(=O)NCc2ccc(Cl)cc2)sc2nc3c(c(C(F)(F)F)c12)CCC3	3	46*	·	4	30	28	26
Cc1cc(C)nc(NN=C(c2ccccc2)c2ccccc2)n1	-4	47*	10	25	42	-4	24
CO/N=C/c1cccn1-c1nccc(N(C)C)c1C#N	-5	-4	-31	-5	12	2	·
Cc1ccccc1CN1CCN(c2nc3ccccc3s2)CC1	2	41*	-1	5	40	19	24
Cn1ccsc1=NC(=O)c1ccc(S(C)(=O)=O)c([N+](=O)[O-])c1	-38	40*	7	31	35	7	28*
COc1ccc(/C=C2\CCC/C(=C\c3ccc(OC)c(OC)c3OC)C2=O)c(OC)c1OC	15	41*	-10	21	35	-7	22
CN(CC(=O)Nc1cccc(F)c1)C(=O)CCCN1C(=O)c2cccc3cccc(c23)C1=O	-4	21	-11	15	17	0	·
S=C(NCC1CCCCC1)Nc1cccnc1	-8	53*	18	16	31	3	43*
C=CCNC(=S)NNc1nc2c(c(=O)[nH]1)C1(CCCCC1)Cc1ccccc1-2	-4	52*	-12	39	31	12	42*
CC1CCc2nc(NC(=O)c3ccco3)sc2C1 (centres undefined)	-4	45*	17	39	18	7	31*
CCOC(=O)C1(CCc2ccccc2)CCN(C(=O)CCc2cnn(C)c2)CC1	8	42*	-19	15	27	-16	30*
CC[C@@H]1CC=C[C@H]2[C@H]1C(=O)N(Cc1ccccc1)[C@H]2c1ccc(OC)c(Cl)c1	15	43*	-16	36	38	59*	29
COc1ccccc1C(=O)NC(=O)Nc1c(C)cc(C)cc1C	16	42*	22	24	42	11	40*
Cc1ccc(C)c(CC(=O)N2CCCC(c3cc(C(=O)NCc4ccccc4)no3)C2)c1 (centres undefined)	13	·	·	·	·	·	·
CC(C)N(C(=O)N1CCN(c2ccnc3cc(Cl)ccc23)CC1)C(C)C	-5	40*	-20	23	43	-9	29*
O=C(CCN1C(=O)/C(=C/c2cccs2)SC1=S)Nc1ccccc1O	-2	-9	5	-13	-6	10	·
N#CC(C(=S)Nc1ccccc1)c1nc2ccccc2[nH]1 (centres undefined)	2	11	-24	25	2	23	·
CCCN(CCC)S(=O)(=O)c1ccc(NC(=O)COc2ccccc2)cc1	28	52*	4	40	38	9	38*

Source: PubChem
